PubChem BioAssay AID2013 (Sanford-Burnham Center for Chemical Genomics, 2009)
Hit rate of the full screen: of about 290,000 compounds, about 370 (0.13%) were called active. This is one part of a sample in which actives are shown more often than they occur. Entries with a potency or affinity are not part of this list. Unmarked numbers belong to inactive results.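 How the source made its calls: active means spots per cell inhibited over 60%, with over 100 cells counted and total cytoplasm intensity under 500,000; inconclusive means wells with under 100 cells, flagged as likely toxic; inactive means the rest.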

Each compound was assayed against G-protein coupled receptor 55 (Homo sapiens) (UniProt Q9Y2T6) (assay: inhibition of LPI-stimulated GPR55 beta-arrestin translocation – imaging, U2OS, beta-arrestin-GFP, LPI agonist, primary screen (AID 2013;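 further: U2OS cells stably carrying GPR55 and arrestin-GFP stimulated by 5 µM LPI near EC80; imaged beta-arrestin-GFP aggregate spots per cell after agonist stimulation; plate controls were LPI-stimulated DMSO wells for no effect and DMSO wells without LPI for full effect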)). Conditions: LPI antagonism, at 10 µM, active compounds read high.
Sequence of G-protein coupled receptor 55 (Homo sapiens) (Q9Y2T6 whole entry, looked up): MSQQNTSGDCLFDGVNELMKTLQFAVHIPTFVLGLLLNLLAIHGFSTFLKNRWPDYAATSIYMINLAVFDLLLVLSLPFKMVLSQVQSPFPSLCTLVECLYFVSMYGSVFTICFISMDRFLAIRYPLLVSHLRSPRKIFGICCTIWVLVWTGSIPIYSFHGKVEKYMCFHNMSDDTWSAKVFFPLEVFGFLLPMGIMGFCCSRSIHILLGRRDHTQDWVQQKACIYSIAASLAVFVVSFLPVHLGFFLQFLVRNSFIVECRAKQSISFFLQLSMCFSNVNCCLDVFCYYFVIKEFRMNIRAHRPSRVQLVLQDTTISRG

Row | SMILES | inhibition
1 | CC(NC(=O)Cn1nnc(-c2ccncc2)n1)c1ccccc1 (centres undefined) | -4.9%
2 | CCOc1ccc(N(C)S(=O)(=O)c2ccc3[nH]cc(C(=O)NCC4CCCO4)c(=O)c3c2)cc1 (centres undefined) | 8.3%
3 | COc1ccc2[nH]cc(C(O)CN3CCC(C(N)=O)CC3)c2c1 (centres undefined) | 28.7%
4 | Cc1cc(C)nc(NNC(=O)NC2CCCCC2)n1 | -10.6%
5 | N=c1c2c(-c3ccccc3)c(-c3ccccc3)n(Cc3ccco3)c2ncn1CCO | 58.3%
6 | Cn1c(C(=O)N[C@@H](Cc2ccccc2)C(=O)NCCC(=O)O)cc2cc(Cl)ccc21 | 2.2%
7 | CC(=O)O[C@@H]1[C@H]2[C@@H](C[C@@H](C)[C@@H]3C=CC(=O)[C@@]13C)OC(=O)[C@@H]2C | -2%
8 | CC(C)NC(=O)CN(CCc1ccccc1)S(C)(=O)=O | 18.2%
9 | CCOc1ccc(OCc2ccc(C(=O)N3CCCCC3)o2)cc1 | 18.5%
10 | Cn1cccc1/C=N/N1CCN(Cc2ccccc2Cl)CC1 | -2.2%
11 | COc1ccccc1NC(=O)COc1ccc2c(c1)OCO2 | 19%
12 | CCN(CC1COc2ccccc2O1)C(=S)NCCCN(C)C (centres undefined) | 5.9%
13 | CCc1cc2c(=O)c(-c3ccc4c(c3)OCCO4)coc2cc1OS(C)(=O)=O | 8%
14 | COc1ccc(/C=C2\SC(N)=NC2=O)cc1 | -7%
15 | CCc1ccc(C(=O)COC(=O)[C@@H](NC(N)=O)[C@@H](C)CC)cc1 | 0.9%
16 | C=CCN1C(=O)SC(Cc2cccc(OC)c2O)C1=O (centres undefined) | -4.5%
17 | Cc1sc(NC(=O)c2cc(-c3ccccc3)nc3ccccc23)c(C(N)=O)c1C | -0.9%
18 | O=C1/C(=C/c2ccccc2)SC(=S)N1C1CCS(=O)(=O)C1 (centres undefined) | 9.4%
19 | O=C(O)CSc1nc2ccccc2n1-c1ccccc1 | 6.1%
20 | COc1ccc(CN2CCN(CC(O)Cn3c4ccccc4c4ccccc43)CC2)cc1 (centres undefined) | 50.2%

Row | SMILES | inhibition
21 | CC(C)(C)OC(=O)CC12CCCCC1NC(=O)O2 (centres undefined) | -7.6%
22 | CC1CCN(C(=O)c2ccc([N+](=O)[O-])o2)CC1 | 5.5%
23 | O=C(c1ccco1)N(CCCN1CCOCC1)c1nc(-c2ccc(Cl)cc2)cs1 | 69.4% (active)
24 | O=C(CCS(=O)(=O)c1cccc2nonc12)N1CCOCC1 | -5.5%
25 | COc1ccc2c(c1)[nH]c1c(N3CCSCC3)ncnc12 | -7.3%
26 | CCCCn1c(CCC(=O)O)nc2c1c(=O)[nH]c(=O)n2CCC | -0.5%
27 | CC12CCC(C(=O)N(Cc3ccccc3)Cc3ccccc3)(OC1=O)C2(C)C (centres undefined) | 3.1%
28 | Cc1csc(NC(=O)CCC(=O)N(CC(=O)NC2CCCCC2)c2ccccc2)n1 | 7.7%
29 | Cc1cc(C(=O)NCC(=O)O)c(C)o1 | 2.3%
30 | CCOc1ccccc1CNC(=O)CCCn1ncn2c(cc3occc32)c1=O | -7.1%
31 | O=C(N/N=C/c1cccn1-c1ccc([N+](=O)[O-])cc1)C(O)c1ccccc1 (centres undefined) | 16.8%
32 | CC(=O)N(c1ccccc1)C1CC(C)N(C(=O)c2ccccc2)c2ccccc21 (centres undefined) | 13.6%
33 | CCN(Cc1cn2cccnc2n1)C1CCCCC1 | 87.7% (active)
34 | O=C1CC(N2CCN(c3ccccn3)CC2)C(=O)N1c1ccc(Cl)cc1 (centres undefined) | -0.1%
35 | Cc1ccc(NC(=O)COC(=O)C2CC3C=CC2C3)cc1S(=O)(=O)N1CCCCC1 (centres undefined) | 64.8% (active)
36 | CCOc1cc(CNCCO)cc(Br)c1OCc1ccc(Cl)cc1Cl | 11.8%
37 | COCCn1c(SCC(=O)NC2CCCC2)nnc1-c1ccncc1 | 1.6%
38 | CCc1nnc(NS(=O)(=O)c2ccc(NC(=O)/C=C/c3ccc(F)cc3)cc2)s1 | 1.5%
39 | Cc1cc(C(=O)CSc2nnnn2-c2ccc(O)cc2)c(C)n1C | 3.7%
40 | CC(C)CC1(C)NC(=O)N(Cc2cc([N+](=O)[O-])cc3c2OCOC3)C1=O (centres undefined) | -6.2%

Row | SMILES | inhibition
41 | NC(=O)CSc1n[nH]c(-c2ccco2)n1 | 8.2%
42 | O=C(COC(=O)C1CC2C=CC1C2)Nc1cccc(S(=O)(=O)N2CCOCC2)c1 (centres undefined) | -10.4%
43 | COc1ccccc1C(c1nnnn1Cc1ccco1)N1CCN(c2cccc(C)c2C)CC1 (centres undefined) | 15.4%
44 | COC(CNC(=O)c1ccc(CS(=O)(=O)c2ccc(Br)cc2)o1)OC | -14.8%
45 | CCc1nc(NC(=O)Cc2csc(C)n2)sc1C(=O)OC | 14.5%
46 | COc1ccc(C(C)=O)cc1CSc1nnc(Nc2ccc(C)cc2C)s1 | 1.3%
47 | O=S(=O)(Nc1ccc(Cc2ccncc2)cc1)c1ccc(Cl)cc1 | -2.3%
48 | CCOC(=O)c1c(C)n(C)c2cc(Br)c(OC)cc12 | 7.4%
49 | COc1ccc(C(CNC(=O)C(C)(C)Oc2ccc(Cl)cc2)N2CCCCC2)cc1 (centres undefined) | 3.2%
50 | COc1ccc2nc(NC(=O)CN(c3ccc(C)cc3)S(=O)(=O)c3c(C)nn(C)c3C)sc2c1 | 22.1%
51 | COc1ccc(OC)c(/C=C/C(=O)Nc2cccc(S(=O)(=O)N3CCCC3)c2)c1 | -3.3%
52 | O=C(O)CSc1ncnc2scc(-c3ccccc3)c12 | 3.8%
53 | NS(=O)(=O)c1ccc(CCNC(=O)CSc2nc3ccsc3c(=O)n2CCCCCC(=O)O)cc1 | 14.8%
54 | Cc1c(Br)c([N+](=O)[O-])nn1CC(=O)N1CCN(C23CC4CC(CC(C4)C2)C3)CC1 | 10.9%
55 | O=C(N/N=C/c1ccc(O)cc1)c1cc(C23CC4CC(CC(C4)C2)C3)[nH]n1 | -6.9%
56 | COc1ccc(-n2cc3c(-c4cccc(Br)c4)nnc(C)c3n2)cc1 | 45.1%
57 | Cc1noc(C)c1CN(C(=S)NC1CC1)c1ccccc1 | 4.1%
58 | CCCCn1c(NC(C)=O)c(C#N)c2nc3ccccc3nc21 | 17%
59 | CCN1C(=NCCc2cccnc2)N[C@@H](c2ccccc2)C(C(=O)OC)=C1C | -18.1%
